CYP2C19 act: activators of human cytochrome P450 2C19 | P33261 | recombinant CYP2C19, luciferin-H EGE luminescence; active compounds read high; 0 = fully inhibited enzyme, 1 = untreated enzyme | activation factor at 5 µM | 96,000 tested, under 10 active;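 active = activation factor of at least 2 at 5 µM in the primary screen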
CYP2C9 inh: human CYP2C9 inhibition; AID 777; CYP2C9 Supersomes, luciferin-H conversion, luminescence; inhibition, % at 5 µM; 20% of 96,000 active;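 active = blocking of liver enzyme CYP2C9 beyond about 50% at 5 µM, limit read from the data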
Target sequence (P11712 whole entry, looked up): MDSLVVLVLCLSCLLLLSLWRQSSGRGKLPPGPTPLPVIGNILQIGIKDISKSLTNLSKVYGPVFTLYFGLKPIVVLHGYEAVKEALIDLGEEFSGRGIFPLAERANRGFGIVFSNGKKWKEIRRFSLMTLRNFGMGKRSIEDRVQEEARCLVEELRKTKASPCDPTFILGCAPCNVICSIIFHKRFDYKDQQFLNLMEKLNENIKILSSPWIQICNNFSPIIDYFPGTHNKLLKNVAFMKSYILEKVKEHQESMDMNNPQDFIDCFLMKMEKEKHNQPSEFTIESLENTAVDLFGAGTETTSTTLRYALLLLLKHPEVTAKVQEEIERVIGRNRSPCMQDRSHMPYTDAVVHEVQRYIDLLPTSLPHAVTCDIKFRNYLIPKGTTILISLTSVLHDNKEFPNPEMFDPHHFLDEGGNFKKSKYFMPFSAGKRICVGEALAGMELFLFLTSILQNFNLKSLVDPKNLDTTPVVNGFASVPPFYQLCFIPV
CYP2C9 act: CYP2C9 (human) activation; P11712; 1.4% of 96,000 active; recombinant CYP2C9, luciferin-H conversion, luminescence; active compounds read high; factor 1 = untreated enzyme, 0 = blocked; AID 1024; activation factor at 5 µM;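 active = activation factor of 2 or more for CYP2C9 at a 5 µM dose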
Cav3 T inh: blocks human Cav3.2 T-type calcium channel; O95180; Cav3.2-expressing cells, Fluo-4 calcium fluorescence FDSS; active compounds read low; B-score at 10 µM; 4% of 100,000 active;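 active = single-dose well whose peak fluorescence ratio is a statistical outlier from its plate by either plate-standardised score or position-corrected B-score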
CYP2C19 inhib: human CYP2C19 inhibition. P33261. CYP2C19 Supersomes, luciferin-H EGE luminescence, 30 min. inhibition, % at 5 µM. 21% of 96,000 active. AID 778;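 active = CYP2C19 inhibition above a set limit at 5 µM in the primary screen, cut at about 50% in these data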
Large screens that a line does not name were inactive. Shown are actives, neighbours in structure and some others; about 27% of the full set was active somewhere.

O=C1NCN(c2ccccc2)C12CCN(c1nnnn1-c1ccccc1)CC2	CYP2C19 inhib 58
C=C(C(=O)O)C(CCCCCC)C(=O)O (stereo not drawn)	none (no result: CYP2C19 act, CYP2C9 inh, CYP2C9 act, CYP2C19 inhib)
O=c1[nH][nH]c(-c2ccccc2)c1C=Nc1ccccc1Cl	CYP2C19 inhib 88.1
NNC(=O)CNC(c1ccccc1)c1cc(Br)ccc1NC(=O)c1ccccc1Br (stereo not drawn)	CYP2C9 inh 58
COC(=O)COc1ccc(S(=O)(=O)NCc2ccco2)cc1Cl	CYP2C19 inhib 58 (no result: Cav3 T inh)
COc1ccc(N/C=C(/C(C)=O)c2ccccc2)cc1	CYP2C9 inh 90, CYP2C19 inhib 89
O=C(OCC(=O)N1CCN(C(=O)c2ccco2)CC1)c1cc(-c2ccccc2)nc2ccccc12	CYP2C9 inh 75.8
Cc1cc(C)n(-c2ccc(C(=O)C(C#N)c3nc4ccccc4n3C)cc2)n1 (stereo not drawn)	none
CCCn1c2ccccc2c2nc3ccccc3nc21	CYP2C9 inh 69, CYP2C19 inhib 54
CCS(=O)(=O)c1ccc(NC(=O)c2ccccc2Cl)c(O)c1	CYP2C9 inh 53.1 (no result: Cav3 T inh)
CCCCCN(C(=O)CN(C)Cc1ccc(OC)cc1OC)c1c(N)n(CCCC)c(=O)[nH]c1=O	none
CC(C)C(C)(C#N)NC(=O)CSc1nc2scc(-c3ccco3)c2c(=O)n1-c1ccccc1 (stereo not drawn)	CYP2C9 inh 55, Cav3 T inh -5.1
Cc1noc(COc2ccccc2OCC(N)=O)c1Cl	none
CCOC(=O)c1ccc(NC(=O)C(C)NS(=O)(=O)c2ccc(OC)cc2)cc1 (stereo not drawn)	CYP2C19 inhib 50
CCCCC(=O)Nc1nnc(C)s1	none
COc1ccc(CNC(=O)c2ccc(-c3ccccc3)cc2)cc1	none
CCOC(=O)c1cnc(SCC(=O)c2ccc3c(c2)OCCO3)nc1N	CYP2C9 inh 52
CCN(CC)S(=O)(=O)c1ccc(C(=O)NCc2ccc(C)cc2)cc1	none
Cc1ccc(Nc2nc(N)nc(CN3CCN(c4ccccc4F)CC3)n2)cc1	Cav3 T inh -5.3
O=C(Nc1ccccc1C(=O)NCc1ccco1)c1ccccc1	CYP2C9 inh 74, CYP2C19 inhib 54 (no result: Cav3 T inh)
O=C(OCC(=O)N1CCN(C(=O)c2ccco2)CC1)c1cc(-c2ccc(F)cc2)nc2ccccc12	none
COCCNC(=O)C(C)N(c1ccc(Oc2ccccc2)cc1)S(C)(=O)=O (stereo not drawn)	CYP2C19 inhib 53
Cn1c(NC(=O)c2ccc(Br)o2)cc(=O)n(C)c1=O	none
O=C(NCc1ccco1)c1ccccc1-c1nc(-c2ccccc2)no1	CYP2C9 inh 54
CC1(C)CC(=O)CC(C)(C)N1OC(=O)c1ccccn1	none
CCn1c(SCc2ccc(C)cc2)nnc1C1CCN(S(=O)(=O)c2ccc(OC)cc2)CC1	Cav3 T inh -4.8
Cc1ccc(S(=O)(=O)N2CCN=C2c2ccccc2)cc1C	none (no result: CYP2C19 act, CYP2C9 inh, CYP2C9 act, CYP2C19 inhib)
O=S(=O)(c1cccc2nsnc12)N1CCc2ccccc21	none (no result: CYP2C19 act, CYP2C9 inh, CYP2C9 act, CYP2C19 inhib)
CCOC(=O)N1CCN(C(=O)COc2ccc(Cl)cc2)CC1	none
Cc1ccc(NC(=O)c2ccco2)cc1NC(=O)CSc1nnc(-c2cccs2)n1C	none (no result: Cav3 T inh)
Cn1c(CSCc2ccc(Cl)cc2)nnc1SCC(=O)Nc1nc2ccccc2s1	none
COc1ccccc1CNC(=O)C1CC(c2ccccc2F)=NO1 (stereo not drawn)	none (no result: CYP2C19 act, CYP2C9 inh, CYP2C9 act, CYP2C19 inhib)
Cc1csc(SCC(=O)Nc2ccc(Cl)cn2)n1	CYP2C9 inh 59.2, Cav3 T inh -5.1, CYP2C19 inhib 85.6
CCO[C@@H]1OC(C(=O)N2CCN(C)CC2)=C[C@H](c2ccc(C(F)(F)F)cc2)[C@H]1CCCO	none (no result: CYP2C19 act, CYP2C9 inh, CYP2C9 act, CYP2C19 inhib)
Cc1cccc(C)c1OCc1nnc(SCC(=O)Nc2ccccc2F)o1	CYP2C9 inh 59
Cc1nc(NC(=O)CSc2nnnn2C)sc1C	none (no result: CYP2C19 act, CYP2C9 inh, CYP2C9 act, CYP2C19 inhib)
CCCCCCNC(=O)CCNC(=O)c1cc(OC)c(OC)c(OC)c1	none
COc1ccc(/C(O)=C2/C(=O)C(=O)N(CCN(C)C)C2c2ccc(OC)c(OC)c2)c(C)c1 (stereo not drawn)	none (no result: CYP2C19 act, CYP2C9 inh, CYP2C9 act, CYP2C19 inhib)
Cc1ccc(S(=O)(=O)N2CCC(C(=O)N3CCC(C(=O)NCc4cccnc4)CC3)CC2)cc1	none
CCOC(=O)NC(Nc1ccc(S(N)(=O)=O)cc1)(C(=O)OCC)C(F)(F)F (stereo not drawn)	none
CCOC(=O)CC1=C(C(=O)OCC)C(c2cccs2)C(C#N)=C(N)O1 (stereo not drawn)	CYP2C19 inhib 78
O=C(c1ccco1)N1CCN=C1SCc1ccccc1Cl	CYP2C9 act 2.6
COc1ccc(OC)c(NC(=O)COc2ccc(S(=O)(=O)NC(C)C)cc2)c1	none
O=C1N(Cc2ccc(F)cc2Cl)c2ccccc2C12OCCCO2	none
CCn1cc(CNC(=O)c2cc(-c3ccccc3OC)nc3ccccc23)c(C)n1	none
CCOCCCn1c(-c2ccc(Cl)cc2)n[nH]c1=S	CYP2C9 inh 50.6, CYP2C19 inhib 84.0
O=C(CCCCn1c(=O)c2ccccc2n(CC(=O)Nc2cccc(F)c2)c1=O)NCc1ccco1	CYP2C9 inh 75
Cc1ccc(S(=O)(=O)N(Cc2ccccc2)Cc2ccco2)cc1	CYP2C9 inh 90, CYP2C19 inhib 83
COCCN1Cc2c(sc(C)c2C)N(C(=O)c2ccccc2)C1	none
O=C(c1cccc(F)c1)N1CCC(N2CCOCC2)CC1	CYP2C19 inhib 56.1
COc1ccc(S(=O)(=O)Nc2c(C(=O)O)[nH]c3ccccc23)c(OC)c1	CYP2C9 inh 61
Cc1ccccc1NC(=O)CSc1nnc(-c2ccco2)c(-c2ccco2)n1	CYP2C9 inh 77
CCS(=O)(=O)n1nc(-c2ccco2)nc1SC	none
COC(=O)COC(=O)CC(CC(N)=O)c1ccccc1 (stereo not drawn)	none
COC(=O)C1=C(C)N(CCC2=CCCCC2)C(=O)C1	CYP2C19 inhib 97.8
Cc1ccc(NC(=O)C2CCCN(S(=O)(=O)c3c(C)noc3/C=C/N(C)C)C2)cc1F (stereo not drawn)	none
CCc1cccc(OCCOCCN2CCCC2)c1	none
O=C(NCc1ccc(F)cc1)C(c1ccccc1)N(CC1CCCO1)C(=O)Cn1nnc2ccccc21 (stereo not drawn)	none (no result: CYP2C19 act, CYP2C9 inh, CYP2C9 act, CYP2C19 inhib)
Cc1cccc2sc(NC(=O)CN(C)S(=O)(=O)c3ccc(Br)s3)nc12	CYP2C19 inhib 62 (no result: Cav3 T inh)
COc1ccc(C2C(C#N)=C(N)OC(C(C)(C)C)=C2C#N)cc1OC (stereo not drawn)	CYP2C9 inh 90.2, CYP2C19 inhib 60.6
Cc1cccc2sc(NC(=O)CSCc3ccccc3)nc12	none
CCOC(=O)N1CCN(c2ccc(C(=O)c3ccccc3)cc2F)CC1	CYP2C9 inh 86.9, CYP2C19 inhib 76.5
O=C(CCN1CCc2ccccc2C1)Nc1ccccc1F	none (no result: CYP2C19 act, CYP2C9 inh, CYP2C9 act, CYP2C19 inhib)
O=C(Nc1ccc2c(c1)OCO2)N1CCOCC1	none
FC(F)(F)c1cccc(NC(=S)NNC(=S)NCc2ccccc2)c1	CYP2C9 inh 75
O=C1NCCCC1C(=O)Nc1ccccn1 (stereo not drawn)	none
